Data taken from ChEMBL document CHEMBL3988442, “University of Dundee, Small-Polar-MMV Screening Library” (2021).
For some assays here: Entries with a potency or affinity are not part of this list.

How the values were obtained:
Parameters in all cases: scale not given: direction of the effect not stated beside the values
[1] = target: Protein translocase subunit SecA (Escherichia coli (strain K12)) (UniProt P10408); experiment: Assay to Identify E. coli SecA ATPase Inhibitors; assay type: functional; settings: 30 µM
Chain of Protein translocase subunit SecA (Escherichia coli (strain K12)) (P10408 whole entry): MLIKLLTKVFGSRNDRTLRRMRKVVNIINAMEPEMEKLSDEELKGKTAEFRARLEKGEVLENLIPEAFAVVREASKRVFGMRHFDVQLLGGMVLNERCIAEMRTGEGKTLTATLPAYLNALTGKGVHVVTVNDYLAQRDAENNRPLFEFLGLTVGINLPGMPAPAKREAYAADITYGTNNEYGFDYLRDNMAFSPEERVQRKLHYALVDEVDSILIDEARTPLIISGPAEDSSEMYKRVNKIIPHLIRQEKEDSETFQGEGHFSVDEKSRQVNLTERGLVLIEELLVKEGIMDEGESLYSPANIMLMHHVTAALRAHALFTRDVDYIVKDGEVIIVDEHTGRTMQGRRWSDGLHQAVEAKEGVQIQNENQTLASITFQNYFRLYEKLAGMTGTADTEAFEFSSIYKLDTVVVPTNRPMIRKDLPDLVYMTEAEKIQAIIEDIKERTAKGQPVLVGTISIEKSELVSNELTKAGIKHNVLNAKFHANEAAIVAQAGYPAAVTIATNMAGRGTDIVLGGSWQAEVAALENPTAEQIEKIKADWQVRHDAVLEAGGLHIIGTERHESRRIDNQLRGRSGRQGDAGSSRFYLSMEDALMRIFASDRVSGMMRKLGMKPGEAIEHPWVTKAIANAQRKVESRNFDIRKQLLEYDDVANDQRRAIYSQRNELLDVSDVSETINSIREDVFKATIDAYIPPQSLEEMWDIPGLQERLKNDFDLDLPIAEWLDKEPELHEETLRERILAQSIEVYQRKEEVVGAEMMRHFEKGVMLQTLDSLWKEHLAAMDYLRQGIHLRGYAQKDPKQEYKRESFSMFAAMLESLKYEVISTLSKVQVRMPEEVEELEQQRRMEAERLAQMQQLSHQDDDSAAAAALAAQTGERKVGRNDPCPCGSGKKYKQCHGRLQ

[2] = target: T1, Ubiquitin-activating enzyme e1, putative (Leishmania donovani (strain BPK282A1)) (UniProt E9BSI1); experiment: Leishmania donovani Ubiquitin Activating Enzyme (LdE1); assay type: functional; settings: 30 µM
T1 sequence (whole entry): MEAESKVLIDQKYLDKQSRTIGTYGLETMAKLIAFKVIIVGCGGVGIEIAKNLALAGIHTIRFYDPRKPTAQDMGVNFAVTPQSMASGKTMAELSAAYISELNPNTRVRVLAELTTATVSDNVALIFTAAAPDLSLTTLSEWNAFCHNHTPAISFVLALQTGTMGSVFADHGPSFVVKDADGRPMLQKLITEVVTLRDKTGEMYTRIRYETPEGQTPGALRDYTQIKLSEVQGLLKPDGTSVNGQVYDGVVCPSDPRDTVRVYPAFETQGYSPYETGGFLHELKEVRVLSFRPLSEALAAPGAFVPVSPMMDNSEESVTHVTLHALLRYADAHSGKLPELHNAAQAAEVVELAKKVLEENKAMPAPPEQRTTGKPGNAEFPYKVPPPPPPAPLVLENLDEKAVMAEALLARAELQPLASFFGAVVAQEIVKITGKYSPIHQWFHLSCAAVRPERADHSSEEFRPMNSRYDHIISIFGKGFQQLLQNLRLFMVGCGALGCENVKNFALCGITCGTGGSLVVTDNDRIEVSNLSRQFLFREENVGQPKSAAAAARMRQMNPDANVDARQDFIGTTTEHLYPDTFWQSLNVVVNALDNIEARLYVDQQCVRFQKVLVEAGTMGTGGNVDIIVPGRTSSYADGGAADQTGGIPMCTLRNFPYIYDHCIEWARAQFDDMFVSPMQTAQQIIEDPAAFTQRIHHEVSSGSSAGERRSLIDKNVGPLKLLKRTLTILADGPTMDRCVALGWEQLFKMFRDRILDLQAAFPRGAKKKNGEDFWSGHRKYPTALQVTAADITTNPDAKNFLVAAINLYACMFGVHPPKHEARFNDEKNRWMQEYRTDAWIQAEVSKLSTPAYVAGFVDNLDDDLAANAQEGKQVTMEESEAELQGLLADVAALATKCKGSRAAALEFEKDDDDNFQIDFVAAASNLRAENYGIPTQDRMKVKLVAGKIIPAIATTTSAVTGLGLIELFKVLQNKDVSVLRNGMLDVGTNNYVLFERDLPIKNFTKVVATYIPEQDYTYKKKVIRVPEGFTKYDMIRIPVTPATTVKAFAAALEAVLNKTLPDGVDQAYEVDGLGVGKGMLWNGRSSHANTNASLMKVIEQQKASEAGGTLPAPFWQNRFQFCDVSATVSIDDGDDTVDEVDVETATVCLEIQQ

[3] = target: AMP-activated protein kinase, AMPK (Homo sapiens) (UniProt P54646+O43741+P54619+Q9UGJ0+Q9Y478+Q13131+Q9UGI9); experiment: AMP-dependent Kinase enzyme assay. An in vitro enzyme assay that detects ADP turnover that is directly proportional to AMPK activity. This uses naive AMPK that is activated during the assay with MK-8722; assay type: functional; settings: 30 µM
[4] = target: Sialic acid-binding Ig-like lectin 9 (Homo sapiens) (UniProt Q9Y336); experiment: Hs-Siglec9 ALPHAscreen SOP 20170721; settings: 10 µM
Chain of Sialic acid-binding Ig-like lectin 9 (Homo sapiens) (Q9Y336 whole entry): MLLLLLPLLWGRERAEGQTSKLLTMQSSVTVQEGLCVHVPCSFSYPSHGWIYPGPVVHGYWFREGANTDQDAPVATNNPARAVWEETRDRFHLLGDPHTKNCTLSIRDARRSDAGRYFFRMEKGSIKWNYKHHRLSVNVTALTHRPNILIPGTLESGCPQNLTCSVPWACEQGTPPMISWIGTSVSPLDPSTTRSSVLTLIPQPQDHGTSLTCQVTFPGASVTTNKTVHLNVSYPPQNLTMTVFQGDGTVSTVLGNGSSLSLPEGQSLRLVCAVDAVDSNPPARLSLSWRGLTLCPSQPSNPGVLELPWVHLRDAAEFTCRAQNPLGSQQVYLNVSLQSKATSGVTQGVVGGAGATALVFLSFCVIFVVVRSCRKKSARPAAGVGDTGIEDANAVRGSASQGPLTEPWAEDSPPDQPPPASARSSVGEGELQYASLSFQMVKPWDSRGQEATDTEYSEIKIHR

Trypanosoma cruzi = experiment: Trypanosoma cruzi phosphomannomutase and mannose-1-phosphate guanylyltransferase assay; assay type: functional; settings: 10 µM
[5] = target: T2, Arginase-2, mitochondrial (Homo sapiens) (UniProt P78540); experiment: in vitro enzyme assay to detect the production of urea directly proportional to the activity of Arginase II; assay type: functional; settings: 33.3 µM; note: in the data most compounds retested in dose-response had high values
T2 sequence (whole entry): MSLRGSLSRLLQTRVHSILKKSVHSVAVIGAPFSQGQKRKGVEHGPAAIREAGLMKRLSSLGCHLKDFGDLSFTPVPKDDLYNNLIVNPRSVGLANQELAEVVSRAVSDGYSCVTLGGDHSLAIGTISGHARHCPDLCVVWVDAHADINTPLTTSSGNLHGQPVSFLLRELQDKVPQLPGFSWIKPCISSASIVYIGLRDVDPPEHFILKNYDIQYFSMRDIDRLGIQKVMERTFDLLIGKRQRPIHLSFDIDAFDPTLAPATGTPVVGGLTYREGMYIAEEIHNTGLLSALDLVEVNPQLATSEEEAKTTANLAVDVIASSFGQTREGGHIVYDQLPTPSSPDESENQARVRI

[6] = target: T3, Proteasome subunit beta (Trypanosoma cruzi) (UniProt O96673); experiment: Trypanosoma cruzi proteasome chymotrypsin-like activity (TcProtChymo) assay.; note: in the data most compounds retested in dose-response had high values; assay type: functional; settings: 9.37 µM
T3 sequence (whole entry): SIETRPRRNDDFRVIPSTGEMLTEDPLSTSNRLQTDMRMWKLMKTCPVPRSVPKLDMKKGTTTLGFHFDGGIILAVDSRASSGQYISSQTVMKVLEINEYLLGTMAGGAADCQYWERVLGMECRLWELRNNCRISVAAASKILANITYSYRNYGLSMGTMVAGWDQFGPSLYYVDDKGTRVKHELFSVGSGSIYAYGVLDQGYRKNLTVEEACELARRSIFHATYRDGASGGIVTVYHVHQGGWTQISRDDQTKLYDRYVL

Homo sapiens = organism: Homo sapiens; experiment: To identify inhibition of the IFN signalling (Jak-Stat) pathway via expression of an eGFP reporter gene under the control of an IFN-stimulated response element (ISRE) containing MxA promoter.; assay type: functional; settings: 30 µM
[7] = target: T4, Tyrosyl-tRNA synthetase, putative (Trypanosoma cruzi (strain CL Brener)) (UniProt Q4DSP6); experiment: Trypanosoma cruzi tyrosyl tRNA synthetase (TcYRS) _High Tyrosine SOP; assay type: functional; settings: 30 µM; note: in the data most compounds retested in dose-response had high values
T4 sequence (whole entry): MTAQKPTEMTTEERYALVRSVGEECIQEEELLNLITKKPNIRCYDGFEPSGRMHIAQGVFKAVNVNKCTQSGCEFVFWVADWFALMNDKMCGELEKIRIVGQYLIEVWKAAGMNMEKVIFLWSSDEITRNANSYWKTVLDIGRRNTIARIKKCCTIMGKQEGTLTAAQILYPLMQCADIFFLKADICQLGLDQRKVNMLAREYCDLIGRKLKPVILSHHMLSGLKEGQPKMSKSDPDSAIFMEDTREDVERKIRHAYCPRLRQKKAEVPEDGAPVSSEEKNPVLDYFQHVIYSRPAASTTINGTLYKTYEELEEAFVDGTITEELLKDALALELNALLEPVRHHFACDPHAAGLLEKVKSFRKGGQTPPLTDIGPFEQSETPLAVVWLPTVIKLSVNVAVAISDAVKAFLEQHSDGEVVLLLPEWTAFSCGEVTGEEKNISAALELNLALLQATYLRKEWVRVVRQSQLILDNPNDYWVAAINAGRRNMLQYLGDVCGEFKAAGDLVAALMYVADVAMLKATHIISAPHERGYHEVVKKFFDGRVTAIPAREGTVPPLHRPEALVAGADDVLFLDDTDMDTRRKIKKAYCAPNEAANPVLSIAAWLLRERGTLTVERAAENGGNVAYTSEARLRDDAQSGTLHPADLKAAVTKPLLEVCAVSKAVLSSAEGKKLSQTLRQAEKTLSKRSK

[8] = target: T4, Tyrosyl-tRNA synthetase, putative (Trypanosoma cruzi (strain CL Brener)); experiment: Trypanosoma cruzi tyrosyl tRNA synthetase (TcYRS) SOP; assay type: functional; settings: 30 µM
[9] = target: Chromo domain-containing protein 1 (Saccharomyces cerevisiae (strain ATCC 204508 / S288c) (Baker's yeast)) (UniProt P32657); experiment: ScCHD-1 Enzyme Inhibition Assay; assay type: functional; settings: 30 µM; note: in the data most compounds retested in dose-response had high values
Chain of Chromo domain-containing protein 1 (Saccharomyces cerevisiae (strain ATCC 204508 / S288c) (Baker's yeast)) (P32657 whole entry, the tested form may be a part): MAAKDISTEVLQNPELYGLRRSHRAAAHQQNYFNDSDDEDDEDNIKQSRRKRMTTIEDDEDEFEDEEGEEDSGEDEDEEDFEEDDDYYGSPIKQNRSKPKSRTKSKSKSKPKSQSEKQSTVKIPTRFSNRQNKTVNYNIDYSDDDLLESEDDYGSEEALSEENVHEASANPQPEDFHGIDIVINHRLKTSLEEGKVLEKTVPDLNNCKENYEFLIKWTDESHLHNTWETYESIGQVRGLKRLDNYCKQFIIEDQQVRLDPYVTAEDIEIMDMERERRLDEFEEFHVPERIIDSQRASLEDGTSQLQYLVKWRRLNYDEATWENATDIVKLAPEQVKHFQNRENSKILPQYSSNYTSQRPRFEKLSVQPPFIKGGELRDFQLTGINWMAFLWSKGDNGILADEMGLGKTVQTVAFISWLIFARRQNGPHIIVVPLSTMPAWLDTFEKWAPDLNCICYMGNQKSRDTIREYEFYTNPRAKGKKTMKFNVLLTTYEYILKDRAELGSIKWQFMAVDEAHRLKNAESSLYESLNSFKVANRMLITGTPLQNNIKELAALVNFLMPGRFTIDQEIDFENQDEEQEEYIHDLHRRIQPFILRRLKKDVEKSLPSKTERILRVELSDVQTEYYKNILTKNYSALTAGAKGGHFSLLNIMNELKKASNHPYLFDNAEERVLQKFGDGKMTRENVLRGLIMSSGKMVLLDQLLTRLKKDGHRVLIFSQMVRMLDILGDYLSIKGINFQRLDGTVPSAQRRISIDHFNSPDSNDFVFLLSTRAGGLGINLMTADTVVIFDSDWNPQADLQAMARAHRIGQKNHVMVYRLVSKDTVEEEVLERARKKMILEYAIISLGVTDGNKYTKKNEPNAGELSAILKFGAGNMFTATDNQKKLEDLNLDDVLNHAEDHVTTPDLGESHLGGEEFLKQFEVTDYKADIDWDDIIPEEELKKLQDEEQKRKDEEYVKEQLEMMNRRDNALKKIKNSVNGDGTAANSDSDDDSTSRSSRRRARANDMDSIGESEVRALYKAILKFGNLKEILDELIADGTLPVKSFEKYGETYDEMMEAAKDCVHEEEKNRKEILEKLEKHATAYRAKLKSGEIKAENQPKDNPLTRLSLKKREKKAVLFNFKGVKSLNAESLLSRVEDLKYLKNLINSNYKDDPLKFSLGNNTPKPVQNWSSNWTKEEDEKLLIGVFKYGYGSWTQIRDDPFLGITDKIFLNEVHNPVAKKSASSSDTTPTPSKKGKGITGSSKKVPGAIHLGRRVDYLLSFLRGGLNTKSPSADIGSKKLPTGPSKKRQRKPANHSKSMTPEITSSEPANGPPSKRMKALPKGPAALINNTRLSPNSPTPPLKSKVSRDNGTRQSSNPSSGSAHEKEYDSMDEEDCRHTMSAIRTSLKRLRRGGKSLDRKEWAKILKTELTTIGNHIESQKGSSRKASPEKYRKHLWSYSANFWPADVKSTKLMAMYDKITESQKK

SMILES | Percent Effect [1] [%] | Percent Effect [2] [%] | Percent Effect [3] [%] | Percent Effect [4] [%] | Percent Effect (Trypanosoma cruzi) [%] | Percent Effect [5] [%] | Percent Effect [6] [%] | Percent Effect (Homo sapiens) [%] | Percent Effect [7] [%] | Percent Effect [8] [%] | Percent Effect [9] [%]
COCCC(=O)N1CCC2(COCc3cnc(-c4ccccc4)nc32)C1 (configuration not stated) | -1.59 | 2.67 | 15.5 | -0.802 | -7.48 | 2.56 | 1.15 | 6.76 | -1.06 | 3.85 | -0.943
O=C(c1cc(COc2ccc3c(c2)OCO3)[nH]n1)N1CCCC1 | -4.35 | -5.48 | 4.54 | 2.19 | -5.56 | 4.39 | 21.7 | 14.2 | 3.12 | 6.17 | -1.77
COc1cccc(COCC(=O)N2CCCC(c3cc(C)[nH]n3)C2)c1 (configuration not stated) | -3.58 | 13.5 | -9.62 | 3.3 | -2.92 | -0.401 | 2.7 | 10.1 | 11.3 | 16.1 | -4.89
N#Cc1cccnc1NCc1cccnc1N1CCC(C(N)=O)CC1 | -4.85 | 8.11 | -4.32 | 8.48 | 0.293 | -0.744 | 12.3 | 3.17 | 3.23 | 13.6 | 1.32
Cc1cc(C)n(CC2CCCN2C(=O)c2c[nH]c3ncccc23)n1 (configuration not stated) | -3.09 | -2.7 | 10.7 | 5.96 | -4.18 | 4.99 | -3.05 | 24.1 | -0.99 | -6.1 | 12.6
CC[C@@H](CO)NC(=O)c1coc(COc2ccc(OC)cc2)n1 | -3.54 | 10.8 | -5.65 | -1.14 | -2.05 | -0.744 | 5.58 | -2.06 | 6.45 | 18.5 | -1.77
Cc1ccc(C2CCCN2Cc2nc3c(cnn3C)c(=O)[nH]2)cc1C (configuration not stated) | -4.42 | 27.9 | -6.55 | -1.46 | 5.19 | -1.52 | 13.8 | 4.19 | 7.39 | 24.1 | -5.15
CC(O)CN1CCN(C(=O)c2cnn(-c3ccccc3F)c2)CC1 (configuration not stated) | -6 | 13.3 | -6.53 | 24.2 | 5.75 | 15.6 | 9.59 | 10.4 | -0.546 | 8.64 | -7.25
Cc1nc(CN2CCCC(NCCc3ccccc3Cl)C2)no1 (configuration not stated) | -4.45 | 7.59 | 4.77 | 11.6 | 2.36 | -1.14 | -3.19 | -4.21 | 5.42 | 8.86 | -0.689
O=C(c1ccoc1)N1CC[C@@H]2O[C@H](COCc3ccccn3)CC[C@@H]21 | 4.07 | 8.11 | 2.6 | -13.6 | -3.42 | 2.87 | 21.4 | 7.99 | 2.16 | 10.3 | -3.84
CCn1ccnc1CN1CCN(Cc2ccc(C#N)cc2)CC1 | -5.95 | 21.1 | -10.9 | -5.15 | 9.96 | -4.6 | 15.9 | 19.8 | 3.43 | 19.5 | -11.6
CCn1cnnc1C1CCN(C(=O)c2ccc(C(=O)OC)s2)CC1 | -6.84 | 10.4 | 4.62 | 9.21 | -4.87 | -0.356 | 7.43 | -6.83 | 4.85 | 12.2 | -5.74
Cc1nccn1C1CCCN(C(=O)C2=NN(C)C(=O)CC2)C1 (configuration not stated) | -0.962 | 18.9 | 2.88 | -10.1 | -3.68 | -4.81 | 20.9 | 23.8 | 4.43 | 6.17 | -3.99
CC(NC(=O)c1ccc2c(c1)OCC(=O)N2)c1ccccc1F (configuration not stated) | -5.46 | 18.4 | 22 | 2 | 1.03 | -0.719 | 9.39 | -9.89 | 10.3 | 18.5 | -4.32
Cc1cc(-c2nnn(CCC(N)=O)n2)ccc1F | -3.96 | 13.7 | -6.12 | 8.1 | 5.75 | -2.79 | 15.3 | 11.3 | 8.33 | 13.6 | -2.17
N#Cc1cnn(-c2ccc(C(=O)Nc3ccccn3)cc2)c1N | -1.12 | 17.7 | 3.05 | -10.6 | 7.65 | -6.46 | 19.7 | 8.19 | 13.3 | 29.1 | -3.72
Cc1ncsc1CN1C[C@@H]2COC[C@]2(COc2ccc(C#N)cn2)C1 | -3.44 | -5.48 | -1.94 | 1.31 | 7.74 | -3.59 | 2.31 | -1.06 | 1.04 | 3.7 | 2.89
Cc1ccccc1C(=O)N1CCOC2(CNCCOC2)C1 (configuration not stated) | -0.256 | 2.7 | -1.58 | 2.44 | -2.51 | -1.43 | 17.8 | 11.5 | 1.59 | 9.76 | -3.15
CN(Cc1cccc(F)c1)C(=O)CN1CCCC1CCc1ccccc1 (configuration not stated) | -3.56 | -7.79 | 2.67 | 4.42 | 3.44 | -1.38 | 2 | -5.85 | 1.07 | -3.7 | 113
CC(=O)N1CCn2cc(CNC(=O)c3cccn3C)nc2C1 | -2.25 | 13.3 | 8.17 | -3.72 | -5.32 | 0.233 | 2.2 | 5.97 | 3.19 | 14.1 | -2.9
CCc1nc(C2CCCN(C(=O)c3cnn(CC)c3)C2)no1 (configuration not stated) | -7.03 | 0 | 3.03 | -1.97 | -5.16 | 1.18 | 5.66 | -8.3 | 1.06 | 5.2 | -2.87
Fc1ccc(CN2CCCC(c3nnc(-c4cnccn4)o3)C2)cc1F (configuration not stated) | -9.81 | 14.9 | -1.12 | 9.24 | -0.198 | -3.02 | 12 | 1.34 | 6.45 | 14.3 | -26.6
